Experimental findings from PubChem BioAssay (NCI) are described below.

Molecules are shown by their SMILES. The panel holds about 83,000 compounds, 20% with a hit somewhere; the sample as a whole holds those more often.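 Negative percent growth values reflect cell death: -40 means 40% of the cells present at the start died, and -100 means all died.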 Values without a mark were called inactive. Calls of active or inactive are those of the source. Rule for the calls: active = growth percent below 10; inactive = the rest.

Assay in all cases: NCI-60 one-dose screen, 48 h (100 = growth as untreated, 0 = no growth, -100 = all killed)
The test system of one assay is HCT-15 colon. To be noted: 10 µM.
For a further assay, the system named is HT29 colon. To be noted: 10 µM.
Another assay relates to SNB-75 CNS. To be noted: 10 µM.
For the next assay, the system named is SNB-19 CNS. To be noted: 10 µM.
In another assay the test system is U251 CNS. To be noted: 10 µM.
For another assay, the system named is PC-3 prostate. To be noted: 10 µM.
Another assay has as its system SK-MEL-5 melanoma. To be noted: 10 µM.
The subject of another assay is UACC-62 melanoma. To be noted: 10 µM unless noted.
The test system of another assay is LOX IMVI melanoma. To be noted: 10 µM.
A further assay has as its system SK-MEL-28 melanoma. To be noted: 10 µM.

With `CN(C)c1ccc(C(c2ccc(O)cc2)c2ccc(N(C)C)cc2)cc1`, the growth with HCT-15 colon is 70.8%; with HT29 colon, 86.2%; in the assay with SNB-75 CNS, 87.3%; with SNB-19 CNS, 97.2%; with U251 CNS, 98.5%; in the assay with PC-3 prostate it was 88.7%. The growth in the assay with SK-MEL-5 melanoma was 90.5%; in the assay on UACC-62 melanoma it was 79.8%; in the assay on LOX IMVI melanoma, 88%; with SK-MEL-28 melanoma, 101%.

Consider `OC1CCCc2ccccc21` (stereo unspecified), for which the growth was 108% in the assay on HCT-15 colon; 101% with HT29 colon; 88% with SNB-75 CNS; 90.8% in the assay with SNB-19 CNS; 108% with U251 CNS; 103% in the assay on PC-3 prostate. Moreover, the growth in the assay on SK-MEL-5 melanoma is 111%; with UACC-62 melanoma, 100%; in the assay on LOX IMVI melanoma, 104%; with SK-MEL-28 melanoma it was 120%.

For the molecule `CCCCC1C(=O)N(c2ccccc2)N(c2ccccc2)C1=O`, the growth with HCT-15 colon is 102%; in the assay on HT29 colon, 104%; in the assay on SNB-75 CNS, 117%; with SNB-19 CNS it was 102%; with U251 CNS, 105%; in the assay with PC-3 prostate, 98.9%. Further, the growth in the assay on SK-MEL-5 melanoma is 102%; with LOX IMVI melanoma it was 99.4%; in the assay with SK-MEL-28 melanoma, 111%.

Turning to `CCOC(=O)c1[nH]c(C)c(C(C)=O)c1C`, the growth is 103% in the assay on HCT-15 colon; 93% in the assay on HT29 colon; 78.2% in the assay on SNB-75 CNS; 94.4% with SNB-19 CNS; 91.2% with U251 CNS; 93.4% in the assay with SK-MEL-5 melanoma. In addition, the growth in the assay with UACC-62 melanoma is 100%; in the assay with LOX IMVI melanoma it was 82.2%; in the assay with SK-MEL-28 melanoma it was 97.4%.

Take `COc1ccc(C(C)C=O)cc1` (stereo unspecified): the growth was 93.8% in the assay with HCT-15 colon; 112% with HT29 colon; 88.4% in the assay on SNB-75 CNS; 107% with SNB-19 CNS; 107% in the assay on U251 CNS; 123% in the assay on SK-MEL-5 melanoma. In addition, the growth was 106% in the assay with UACC-62 melanoma, 105% with LOX IMVI melanoma and 116% in the assay with SK-MEL-28 melanoma.

Turning to `CCCCC(O)c1ccccc1` (stereo unspecified), the growth with HCT-15 colon was 102%; in the assay with HT29 colon, -11.4% (active); with SNB-75 CNS, 92.2%; with SNB-19 CNS, 110%; in the assay with U251 CNS, 98.4%; in the assay on PC-3 prostate, 97.9%. For the same molecule, the values for the growth in the assay with UACC-62 melanoma, in the assay on LOX IMVI melanoma and in the assay on SK-MEL-28 melanoma were 108%, 96.4% and 119%, respectively.

Consider `NC(C(=O)O)c1ccc([N+](=O)[O-])cc1` (stereo unspecified), for which the growth with HCT-15 colon is 95.7%; in the assay on HT29 colon, 149%; in the assay with SNB-75 CNS, 78.9%; with SNB-19 CNS, 99.6%; in the assay on U251 CNS, 115%; in the assay with SK-MEL-5 melanoma, 105%. Besides, the growth with UACC-62 melanoma is 97.3%; with LOX IMVI melanoma, 101%; in the assay with SK-MEL-28 melanoma, 101%.

Turning to `C=CCCCCCCCCCOC(C)=O`, the growth in the assay with HCT-15 colon was 114%; in the assay on HT29 colon, 103%; in the assay with SNB-75 CNS, 101%; in the assay with SNB-19 CNS, 98.3%; in the assay on PC-3 prostate, 95.2%; in the assay on SK-MEL-5 melanoma, 101%. The growth was 95.7% in the assay with UACC-62 melanoma, 99.2% with LOX IMVI melanoma and 112% in the assay with SK-MEL-28 melanoma.

As to `Cc1cc(/C=C/c2ccc3cc(N(C)C)ccc3[n+]2C)c(C)n1-c1ccccc1`, the growth is -29.5% (active) in the assay on HCT-15 colon; 4.1% (active) with HT29 colon; -1.13% (active) in the assay with SNB-75 CNS; 9.5% (active) with SNB-19 CNS; -11.9% (active) in the assay with U251 CNS; -7.89% (active) in the assay on PC-3 prostate. The results for the growth with SK-MEL-5 melanoma, in the assay on LOX IMVI melanoma and in the assay with SK-MEL-28 melanoma were -96.8% (active), -38% (active) and -63.9% (active), respectively.

`CCCNc1ccc(C2=NCCCN2)cc1`: the growth in the assay on HCT-15 colon is 97.8%; in the assay with HT29 colon, 96%; in the assay with SNB-75 CNS, 84.2%; in the assay on SNB-19 CNS, 102%; with U251 CNS, 87.4%; with PC-3 prostate it was 94.6%. For the same molecule, the figures for the growth with SK-MEL-5 melanoma, with LOX IMVI melanoma and in the assay with SK-MEL-28 melanoma were 97.5%, 95.1% and 114%, respectively.

On to `O=C(O)c1cccc([N+](=O)[O-])c1O`, for which the growth with HCT-15 colon was 99.9%; in the assay with HT29 colon, 101%; in the assay with SNB-75 CNS it was 96.1%; with SNB-19 CNS, 99.1%; with U251 CNS, 101%; in the assay with PC-3 prostate, 107%. The results for the growth with SK-MEL-5 melanoma, in the assay on LOX IMVI melanoma and in the assay on SK-MEL-28 melanoma were 105%, 95.1% and 116%, respectively.

On to `COCCCNC(=O)c1nnn2c1nc(N)c1cc(Cl)ccc12`, for which the growth in the assay on HCT-15 colon is 85.6%; in the assay with HT29 colon it was 73.4%; in the assay on SNB-75 CNS it was 70.6%; with SNB-19 CNS, 102%; with PC-3 prostate, 80.6%; in the assay on SK-MEL-5 melanoma it was 98.4%. Further, the growth in the assay on UACC-62 melanoma is 80%; in the assay with LOX IMVI melanoma it was 88.3%; in the assay on SK-MEL-28 melanoma, 87%.

Consider `O=[N+]([O-])c1ccccc1S(=O)c1ccccc1[N+](=O)[O-]`, for which the growth was 98.2% with HCT-15 colon; 107% in the assay on HT29 colon; 83.1% in the assay on SNB-75 CNS; 106% in the assay on SNB-19 CNS; 81.1% in the assay on PC-3 prostate; 95.7% with SK-MEL-5 melanoma. The values for the growth in the assay with UACC-62 melanoma, in the assay on LOX IMVI melanoma and in the assay on SK-MEL-28 melanoma were 83.3%, 70% and 100%, respectively.

With `CCS(=O)(=O)c1cc(=O)[nH]c(=O)[nH]1`, the growth was 109% in the assay with HCT-15 colon; 101% with HT29 colon; 82.4% with SNB-75 CNS; 102% in the assay with SNB-19 CNS; 93.8% with U251 CNS; 124% in the assay on PC-3 prostate. For the same molecule, the growth with SK-MEL-5 melanoma was 93.2%; in the assay on LOX IMVI melanoma, 101%; with SK-MEL-28 melanoma, 98.9%.

On to `C[C@@H](c1ccccc1)[C@@H](C(=O)O)c1ccccc1`, for which the growth with HCT-15 colon was 95.4%; in the assay with HT29 colon, 103%; with SNB-75 CNS it was 88.4%; in the assay with SNB-19 CNS, 92.4%; in the assay on U251 CNS, 93.1%; in the assay with PC-3 prostate, 94.5%. Besides, the results for the growth in the assay on SK-MEL-5 melanoma, in the assay with LOX IMVI melanoma and with SK-MEL-28 melanoma were 98.2%, 98.4% and 108%, respectively.

As for `O=C(OCC(O)C1OC(c2ccccc2)OC(COC(=O)c2ccccc2)C1O)c1ccccc1` (stereo unspecified), the growth is 96.6% with HCT-15 colon; 103% with HT29 colon; 77.4% with SNB-75 CNS; 94.2% with SNB-19 CNS; 83.5% in the assay with PC-3 prostate; 97.1% in the assay with SK-MEL-5 melanoma. The growth was 108% in the assay with UACC-62 melanoma, 108% with LOX IMVI melanoma and 104% in the assay with SK-MEL-28 melanoma.
